Most compounds without a hit are left out; they make up all but 7.6% or so of the library.
Cy5 interf NS3h: counter-screen for HCV NS3 helicase inhibitors: fluorescence interference. Cy5-dT15 DNA with NS3h; actives lie on both sides; signal over control mean, under 1 quenches. fluorescence interference ratio at 100 µM. 6% of 16,000 active. AID 720488;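 active = compound fluorescence over control fluorescence at most 0.8, a quencher, or at least a set upper limit, an enhancer; inactive = ratio between 0.8 and the set upper limit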
HCV NS3h FP: hepatitis C NS3 helicase inhibition, primary screen | NS3h Cy5-dT15 DNA binding, fluorescence polarization | inhibition, % at 100 µM | 1.6% of 16,000 active | AID 687043;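 active = inhibition above the average over every tested compound plus 3 SD, cut at about 40% in these data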
NS3h confirm: confirmation of hepatitis C virus NS3 helicase inhibitors; shares compounds with HCV NS3h FP; NS3h binding to Cy5-dT15 DNA, fluorescence polarization; inhibition, % at 100 µM; 20% of 240 active; AID 720485;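 active = percent inhibition of 50% or more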
SSB FP counter: E. coli SSB-DNA binding inhibition, NS3h counter-screen | shares compounds with HCV NS3h FP | E. coli SSB binding Cy5-dT15, fluorescence polarization | inhibition, % at 100 µM | 40% of 240 active | AID 720486;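 active = inhibition of at least 50%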;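 note: displacers lower Cy5 polarization so higher inhibition means more SSB displaced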
Target sequence (P0AGE0 whole entry, looked up): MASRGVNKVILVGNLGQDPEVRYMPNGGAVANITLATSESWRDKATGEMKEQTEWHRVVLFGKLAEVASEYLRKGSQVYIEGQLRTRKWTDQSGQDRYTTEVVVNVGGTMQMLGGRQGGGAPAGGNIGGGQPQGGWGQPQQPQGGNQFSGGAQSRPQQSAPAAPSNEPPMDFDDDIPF
Cy5 SSB fluor CB: Cy5 fluorescence interference in NS3h counter-screen; shares compounds with HCV NS3h FP; Cy5-dT15/E. coli SSB fluorescence interference; actives lie on both sides; fluorescence interference ratio at 100 µM; 8% of 240 active; AID 720487;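 active = fluorescence interference ratio at or above 1.2, signal boosting, or at or below 0.8, signal quenching; inactive = ratio between 0.8 and 1.2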;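 note: ratio of compound well signal to mean negative control signal so 1 means no effect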
Cy5 fluor confirm: confirmation counter-screen for HCV NS3 helicase inhibitors: fluorescence interference; shares compounds with HCV NS3h FP; Cy5-dT15 DNA/NS3h fluorescence interference counterscreen; fluorescence interference ratio at 100 µM, hits read low; 44% of 240 active; AID 720489;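 active = fluorescence interference ratio at or below 0.8 quencher or at or above a set limitenhancer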;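 note: ratio of compound fluorescence to mean of negative controls so 1 means no interference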
* = called active by the depositor; / = no result given.

SMILES	Cy5 interf NS3h	HCV NS3h FP	NS3h confirm	SSB FP counter	Cy5 SSB fluor CB	Cy5 fluor confirm
COc1cc(NC(=O)COc2cccc3ccccc23)cc(OC)c1	0.991	7.0	/	/	/	/
CCOC(=O)c1sc(NC(=O)CCCOc2ccc(Cl)cc2Cl)nc1C	0.966	22.3	2.3	1.7	0.967	0.746*
CCOc1ccc2ccccc2c1C=C1C(=O)NC(=S)NC1=O	0.886	43.5*	19.3	39.3	0.936	0.967
O=C(N/C(=C/c1cccs1)c1nc2ccccc2[nH]1)c1ccccc1	1.01	23.2	20.3	35.7	0.961	0.772*
CC1=NN(C(=O)OC(C)(C)C)C(O)(C(F)(F)F)C1 (stereo unspecified)	1.07	-4.1	/	/	/	/
Cc1ccc(NC(=O)C(=O)NCCc2ccc(Cl)cc2)cc1	0.974	12.4	/	/	/	/
CC(=O)Nc1ccccc1NC(=O)c1ccc(F)cc1	0.929	7.6	/	/	/	/
O=C(Nc1ccccc1F)c1ccc2nccnc2c1	1.03	-0.9	/	/	/	/
O=C(O)c1cc(-c2ccc(/C=C3/Sc4ccccc4C3=O)o2)ccc1O	0.974	110.1*	60.5*	102.4*	0.836	0.686*
O=C(O)c1ccc(COc2ccc3ccc(=O)oc3c2)cc1	1.04	-16.5	/	/	/	/
S=c1[nH]nc(CSc2nc3ccccc3s2)n1-c1ccccc1	1.02	17.2	/	/	/	/
CN1C(=O)C(=Cc2ccc(-c3ccc(Cl)c(C(=O)O)c3)o2)C(=O)N(C)C1=O	1.13	23.0	/	/	/	/
CC1CCCN(C(=O)c2ccc(Cl)cc2)C1 (stereo unspecified)	1.03	1.8	/	/	/	/
Clc1ccc(-c2nc3ccccc3[nH]2)c(Cl)c1	1.02	12.8	/	/	/	/
O=C(Nc1ccc(F)cc1)/C(=C\c1cccs1)NC(=O)c1ccccc1	1.02	2.2	/	/	/	/
CCOCCOC(=O)c1ccc(NC(=O)c2cncc(Br)c2)cc1	1	6.0	/	/	/	/
O=C1C(Cl)=CC(=NS(=O)(=O)c2ccc(Cl)cc2)C(Cl)=C1Cl	0.982	84.6*	55.2*	80.6*	0.769*	0.824
O=C(COc1ccccc1Cl)NNC(=O)c1ccccc1I	1.04	11.9	/	/	/	/
NC(=O)SCC(=O)Nc1cccc(F)c1	1	-23.3	/	/	/	/
COc1cc(C=C2C(=O)NC(=O)NC2=O)cc([N+](=O)[O-])c1O	0.89	47.8*	34.1	60.0*	0.886	0.946
CCN(CC)c1ccc(N=Cc2c(O)[nH]c(=S)[nH]c2=O)cc1	0.734*	93.5*	54.2*	69.7*	0.911	0.79*
CCc1cc(=O)oc2cc(OCC(=O)c3ccc(Cl)cc3)ccc12	1.17	9.1	/	/	/	/
CC(/C=C1\SC(=S)N(C(Cc2ccccc2)C(=O)O)C1=O)=C\c1ccccc1 (stereo unspecified)	1	-1.9	/	/	/	/
N=C1S/C(=C\c2ccc(-c3cccc(C(=O)O)c3)o2)C(=O)N1c1ccc2c(c1)OCO2	0.812	71.4*	20.3	107.3*	0.821	0.918
COc1ccc(Br)cc1C(=O)Nc1ccc(C)c(C)c1	0.998	19.2	/	/	/	/
SMILES	Cy5 interf NS3h	HCV NS3h FP	NS3h confirm	SSB FP counter	Cy5 SSB fluor CB	Cy5 fluor confirm
O=P(CO)(c1ccccc1)c1ccccc1	0.972	0.7	/	/	/	/
CCOc1ccc(NC(=O)c2cccc(C(F)(F)F)c2)c([N+](=O)[O-])c1	1.19	11.8	/	/	/	/
O=[N+]([O-])c1ccc2c(c1)C1C=CCC1C(c1cccc(Cl)c1Cl)N2 (stereo unspecified)	0.971	6.9	/	/	/	/
O=C1C2C3C=CC(C3)C2C(=O)N1c1cccc(Oc2cccc(Oc3cccc(N4C(=O)C5C6C=CC(C6)C5C4=O)c3)c2)c1 (stereo unspecified)	0.865	-1.4	/	/	/	/
C=CCNC(=O)/C(=C/c1ccc(C)cc1)NC(=O)c1ccc(C)cc1	0.971	10.2	/	/	/	/
COc1ccc(/C=C2/SC(=O)N(c3ccccc3)C2=O)c(OC)c1	0.966	9.1	/	/	/	/
COc1ccc(NC(=O)c2nc[nH]c2C(=O)Nc2ccc(OC)cc2)cc1	1	7.4	/	/	/	/
COC(=O)c1cc2nc(-c3ccc(OC)cc3)cc(C(F)(F)F)n2n1	1.02	0.8	/	/	/	/
Cc1cc(C)cc(N2C(=O)NC(=O)/C(=C\c3cc(Br)c(O)c([N+](=O)[O-])c3)C2=O)c1	0.985	35.5	27.7	52.7*	0.946	0.991
O=S(=O)(c1ccc2c(c1)C(=NO)c1cc(S(=O)(=O)N3CCCC3)ccc1-2)N1CCCC1	1.01	0.3	/	/	/	/
Cc1ccc(-c2nc3cc(Cl)ccc3o2)cc1NC(=O)C(Cl)(Cl)Cl	0.97	6.1	/	/	/	/
COc1cccc(/C=C2\SC(=S)N(c3cccc(Br)c3)C2=O)c1	1	22.1	/	/	/	/
O=C1C(=O)N(C2CCCCC2)C(=O)N1c1ccc(Cl)cc1	1.05	-0.7	/	/	/	/
Cc1ccc(N2C(=O)/C(=C\c3ccc(-c4ccc(Cl)c(C(=O)O)c4)o3)C(=O)NC2=S)cc1	0.863	83.0*	47.8	93.9*	0.876	0.729*
COc1cc(/C=C2/C(=O)N(c3ccccc3)N=C2C)cc([N+](=O)[O-])c1O	0.935	4.2	/	/	/	/
N#CC(C#N)=Cc1ccc(-c2ccc(Cl)c(C(=O)O)c2)o1	1.06	42.9*	23.5	40.5	0.965	0.794*
O=C(O)C(C(=O)O)C1c2ccccc2Oc2ccccc21	1	11.8	/	/	/	/
CCOC(=O)c1c(-c2ccc(Cl)cc2)csc1NC(=O)c1ccco1	0.947	16.1	/	/	/	/
CC(C)c1ccc(-c2nc(N)c3c(=O)oc4ccccc4c3n2)cc1	1.02	13.5	/	/	/	/
O=C1NC(=S)S/C1=C/c1ccc(-c2cccc(C(=O)O)c2)o1	0.977	67.0*	61.6*	98.8*	0.807	0.791*
CS(=O)(=O)N(CC(=O)NCc1ccncc1)c1ccc(Oc2ccccc2)cc1	1.02	2.2	/	/	/	/
CC[N+]1=C(/C=C/Nc2ccccc2)SCC1	0.979	15.6	/	/	/	/
N#CC1=C(S)NC(=O)C(C#N)C12CCCCC2 (stereo unspecified)	0.957	43.6*	19.3	39.3	0.94	0.901
CC(=O)N(C)C1=C(Cl)C(=O)c2ccccc2C1=O	0.85	90.1*	84.8*	0.5	0.973	0.973
O=C(Nc1ccc(Cc2ccncc2)cc1)c1cccc(C(=O)Nc2ccc(Cc3ccncc3)cc2)c1	1.04	17.3	/	/	/	/
Cc1cc(C)c([N+](=O)[O-])cc1-c1ccc(/C=c2\sc3nc4ccccc4n3c2=O)o1	1.56*	120.8*	14.0	32.0	0.933	0.828
O=C1N=c2ccccc2=C1N=Nc1nc(O)c(-c2c(O)[nH]c3ccccc23)s1	0.397*	124.3*	14.0	32.0	0.756*	0.733*
O=C(O)Cc1c[nH]c2ccc(O)cc12	0.808	89.7*	78.5*	109.7*	0.879	0.911
CCOc1ccc(NC(=O)/C=C/c2ccccc2)cc1	1.08	21.4	/	/	/	/

Bioassay records: PubChem, Milwaukee Institute for Drug Discovery
